This is an account of results in PubChem BioAssay (NCI).

Some test systems named below: SR leukemia; RPMI-8226 leukemia; OVCAR-8 ovarian; OVCAR-5 ovarian; OVCAR-4 ovarian; SK-OV-3 ovarian; IGROV1 ovarian; OVCAR-3 ovarian; HS 578T breast; NCI/ADR-RES ovarian.
Common to all, as to test: NCI-60 one-dose screen, 48 h (100 = growth as untreated, 0 = no growth, -100 = all killed)
What all share (conditions): 10 µM unless noted

“And” between values parts separate entries of the source, which are not always exact repeats. Equal values may be shown once. Compounds without any hit were thinned out: in the full panel of roughly 83,000, 20% have a hit.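 Note: values are percent growth. 100 is the growth of untreated cells, values between 100 and 0 indicate rising inhibition; between -100 and 0 indicates cell death.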 Unmarked numbers belong to inactive results. The source made the active and inactive calls. How the source made its calls: active means growth percent below 10; inactive means the rest.

Consider `COc1ccc(/C(C)=C(\c2ccc(OCCN3CCCCCC3)cc2)c2ccc(OC(=O)C3CCCCC3)cc2)cc1`, for which the growth in the assay on SR leukemia was -20.1% (active); with RPMI-8226 leukemia, -55.1% (active); in the assay on OVCAR-8 ovarian, -47.3% (active); in the assay with OVCAR-5 ovarian it was -24.7% (active); in the assay with OVCAR-4 ovarian it was -28.4% (active); in the assay with SK-OV-3 ovarian, -70.9% (active). In addition, the growth in the assay on IGROV1 ovarian is -49% (active); in the assay with OVCAR-3 ovarian it was -86.9% (active); in the assay on HS 578T breast, -38.3% (active); in the assay with NCI/ADR-RES ovarian, -65.2% (active).
On to `O=C1C(N2CCOCC2)=C(I)C(=O)c2ncccc21`, for which the growth in the assay with SR leukemia was 19.2%; in the assay with RPMI-8226 leukemia, 91.2%; in the assay with OVCAR-8 ovarian it was 69.5%; in the assay with OVCAR-5 ovarian it was 97.8%; in the assay on OVCAR-4 ovarian it was 59%; in the assay with SK-OV-3 ovarian it was 79.3%. The growth was 54.5% in the assay on IGROV1 ovarian, 69.8% in the assay on OVCAR-3 ovarian, 65.1% with HS 578T breast and 75.4% with NCI/ADR-RES ovarian.
Turning to `Cc1nn(-c2nc(-c3cc4ccccc4oc3=O)cs2)c(C)c1N=Nc1ccccc1`, the growth in the assay with SR leukemia is 90.4%; in the assay with RPMI-8226 leukemia, 101%; in the assay on OVCAR-8 ovarian, 106%; with OVCAR-5 ovarian it was 106%; in the assay with OVCAR-4 ovarian, 102%; in the assay with SK-OV-3 ovarian, 110%. For the same compound, the growth was 105% in the assay on IGROV1 ovarian, 101% in the assay with OVCAR-3 ovarian, 108% in the assay on HS 578T breast and 104% in the assay on NCI/ADR-RES ovarian.
In the case of `CCCCCCNC(=O)Oc1ccc(/C(=C(/CC)Cc2ccccc2)c2ccc(OCCCN(C)C)cc2)cc1`, the growth with SR leukemia was -9.68% (active); in the assay with RPMI-8226 leukemia, 75.2%; with OVCAR-8 ovarian it was 83.9%; with OVCAR-5 ovarian, 90.5%; in the assay with OVCAR-4 ovarian, 81.7%; in the assay with SK-OV-3 ovarian it was 88.2%. In addition, the growth is 68.1% in the assay with IGROV1 ovarian, 95.3% with OVCAR-3 ovarian, 86.3% in the assay on HS 578T breast and 72.2% in the assay on NCI/ADR-RES ovarian.
For the compound `O=C(Oc1ccc(CO[N+](=O)[O-])cc1)c1ccccc1`, the growth in the assay on SR leukemia is -45.7% (active); in the assay on RPMI-8226 leukemia it was -53.1% (active); in the assay on OVCAR-8 ovarian, -83.7% (active); in the assay on OVCAR-5 ovarian, -81.2% (active); in the assay with OVCAR-4 ovarian, -77.1% (active); in the assay with SK-OV-3 ovarian, -90.4% (active). For the same compound, the growth in the assay with IGROV1 ovarian was -80.2% (active); with OVCAR-3 ovarian it was -97% (active); in the assay with HS 578T breast, -25.1% (active); in the assay with NCI/ADR-RES ovarian, -82% (active).
For the compound `CCOC(=O)CCCn1c(-c2ccccc2)cc(-c2ccccc2)c(C#N)c1=O`, the growth in the assay on SR leukemia was 63.7%; with RPMI-8226 leukemia it was 87.2%; in the assay with OVCAR-8 ovarian, 85.6%; with OVCAR-5 ovarian, 99.5%; in the assay with OVCAR-4 ovarian it was 94.8%; in the assay with SK-OV-3 ovarian, 100%. The growth is 77.2% in the assay on IGROV1 ovarian, 103% in the assay on OVCAR-3 ovarian, 67.8% in the assay with HS 578T breast and 72% in the assay with NCI/ADR-RES ovarian.
Turning to `CCCCCCCCCCCCCCCC(=O)O[C@@H]1[C@@H](O)[C@@H](O)C([C@H](NC(=O)[C@@H]2C[C@@H](CCC)CN2C)[C@H](C)Cl)O[C@@H]1SC` (stereo not given in full), the growth was 98.5% in the assay with SR leukemia; 90.9% in the assay on RPMI-8226 leukemia; 103% with OVCAR-8 ovarian; 97.1% with OVCAR-5 ovarian; 105% in the assay with OVCAR-4 ovarian; 98.2% with SK-OV-3 ovarian. For the same compound, the growth in the assay on IGROV1 ovarian was 101%; in the assay on OVCAR-3 ovarian, 109%; in the assay on HS 578T breast, 122%; in the assay with NCI/ADR-RES ovarian, 112%.
With `CN1CCN(CCCN2c3ccccc3Sc3ccc(Cl)cc32)CC1`, the growth in the assay with SR leukemia was 74.7%; with RPMI-8226 leukemia, 76.3% and 92.3%; with OVCAR-8 ovarian, 84.8% and 85.4%; with OVCAR-5 ovarian, 94.4%; with OVCAR-4 ovarian, 68.4% and 81.1%; in the assay with SK-OV-3 ovarian, 99%. Further, the growth was 54.5% in the assay on IGROV1 ovarian; 93.9% and 81.3% with OVCAR-3 ovarian; 66.8% and 60.3% in the assay on HS 578T breast; 69% and 83.2% in the assay with NCI/ADR-RES ovarian.
On to `C=C1C(=O)O[C@@H]2[C@H]3[C@H](COC(C)=O)[C@@H](OC(C)=O)C[C@H]3C(=C)[C@@H](O)C[C@@H]12`, for which the growth in the assay on SR leukemia was 72.6%; with RPMI-8226 leukemia it was 76%; in the assay on OVCAR-8 ovarian, 92.1%; in the assay with OVCAR-5 ovarian, 97.2%; with OVCAR-4 ovarian, 110%; with SK-OV-3 ovarian it was 108%. Further, the growth in the assay with IGROV1 ovarian is 101%; in the assay on OVCAR-3 ovarian it was 80.9%; in the assay on HS 578T breast, 92.4%; in the assay with NCI/ADR-RES ovarian it was 98.6%.
As to `C[C@@H]1O[C@@H](O[C@H]2[C@@H](OC(=O)[C@]34CCC(C)(C)C[C@H]3C3=CC[C@@H]5[C@@]6(C)C[C@H](O)[C@H](O[C@@H]7O[C@H](CO)[C@@H](O)[C@H](O)[C@H]7O)[C@@](C)(CO)[C@@H]6CC[C@@]5(C)[C@]3(C)C[C@H]4O)OC[C@@H](O)[C@@H]2O)[C@H](O)[C@H](O[C@@H]2OC[C@@H](O)[C@H](O[C@@H]3OC[C@](O)(CO)[C@H]3O[C@@H]3OC[C@@H](O)[C@H](O)[C@H]3O)[C@H]2O)[C@H]1O[C@@H]1OC[C@](O)(CO)[C@H]1O`, the growth in the assay on SR leukemia is 67.5%; with RPMI-8226 leukemia, 64%; in the assay with OVCAR-8 ovarian it was 98.8%; with OVCAR-5 ovarian, 78.1%; in the assay on OVCAR-4 ovarian, 42.5%; in the assay on SK-OV-3 ovarian it was 93.9%. The growth with IGROV1 ovarian was 86.4%; in the assay with OVCAR-3 ovarian it was 89.6%; with HS 578T breast it was 97.9%; in the assay on NCI/ADR-RES ovarian it was 80.5%.
Regarding `Cc1cc(N2CCN(CC(=O)Nc3ccc4c(ccn4Cc4ccccc4)c3)CC2)nc(N2CCCCCC2)n1`, the growth was 29.2% with SR leukemia; 41.5% in the assay on RPMI-8226 leukemia; 31.6% in the assay on OVCAR-8 ovarian; 75.6% with OVCAR-5 ovarian; 51.8% with OVCAR-4 ovarian; 48.2% in the assay on SK-OV-3 ovarian. The growth in the assay on IGROV1 ovarian is 42.3%; with OVCAR-3 ovarian, 62.8%; with HS 578T breast it was 62.8%; with NCI/ADR-RES ovarian it was 39.6%.
Take `O=C(CCl)n1nnnc1Cc1ccccc1`: the growth was 93.5% in the assay on SR leukemia; 96.3% in the assay with RPMI-8226 leukemia; 91.1% in the assay on OVCAR-8 ovarian; 95.9% in the assay on OVCAR-5 ovarian; 105% with OVCAR-4 ovarian; 93.6% in the assay with SK-OV-3 ovarian. For the same compound, the growth in the assay with IGROV1 ovarian is 107%; with OVCAR-3 ovarian, 112%; with HS 578T breast, 121%; in the assay with NCI/ADR-RES ovarian it was 101%.
